Data on nine compounds can be found in PubChem BioAssay (NCI).

Test [1] is described as follows: NCI Yeast Anticancer Drug Screen. Data for the rad50 strain (AID 155).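 Also: 0% = growth of vehicle-only cultures of the same strain.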 Particulars: S. cerevisiae rad50 strain growth inhibition, hits give high values. The essentials:
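Cells are treated with compound, grown, and their growth is then scored against vehicle-only cultures of the same repair-deficient yeast strain.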

Test [2] in a line: NCI Yeast Anticancer Drug Screen. Data for the mec2-1 strain (AID 157). The following applies: S. cerevisiae mec2-1 strain, hits give high values. The essentials: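 Mutant yeast (mec2-1) grown with compound; growth inhibition relative to vehicle control reported.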
Test [3] is described as follows: NCI Yeast Anticancer Drug Screen. Data for the sgs1 mgt1 strain (AID 161).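 Also: 0% = growth of cultures given vehicle only.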 The following applies: S. cerevisiae sgs1 mgt1 strain, hits give high values. The method, boiled down:
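This yeast growth screen uses a strain with defined DNA-repair lesions; compound-treated growth is compared with vehicle-treated growth.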

Test [4] in a line: NCI Yeast Anticancer Drug Screen. Data for the cln2 rad14 strain (AID 165).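 Also: 0% = growth equal to vehicle treated cultures.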 Particulars: S. cerevisiae cln2 rad14 strain, hits give high values. The method, boiled down:
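Readout is yeast growth inhibition versus vehicle-treated controls, using a strain with cln2 and rad14 alterations exposed to compound.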

Test [5] is described as follows: NCI Yeast Anticancer Drug Screen. Data for the bub3 strain (AID 167). The following applies: S. cerevisiae bub3 mutant strain, hits give high values. The essentials:
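Part of a panel of yeast mutants defective in DNA damage repair or cell cycle regulation. Each strain is grown with compound, and inhibition is calculated relative to solvent-treated cultures.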

Test [6] in a line: NCI Yeast Anticancer Drug Screen. Data for the mlh1 rad18 strain (AID 175). Particulars: S. cerevisiae mlh1 rad18 strain growth inhibition, hits give high values. The method, boiled down:
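Genetically defined yeast (DNA repair-deficient) exposed to compounds; growth inhibition determined relative to vehicle.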

[7] abbreviates: at 5.0 µM (retest, dose inferred, filed as 0.5).
Where [8] appears, read: at 50.0 µM (retest, dose inferred, filed as 5.0).

Compounds without any hit were thinned out: in the full panel of roughly 79,000, 15% have a hit. Unmarked numbers belong to inactive results. Active and inactive are the calls of the source. Rule as the data show it: active = growth inhibition above about 70%; inactive = the rest.

Take `C1=CC2CCC[N-]C2N1.C1=CC2CCC[N-]C2N1.[I][Pt+2][I]` (configuration not stated): the growth inhibition in test [1] (setting [7]) was 4%; in test [1] (setting [8]), 99% (active); in test [1] (at 50.0 µM), 99% (active); in test [2] (setting [7]), 9%; in test [2] (setting [8]), 99% (active); in test [2] (at 50.0 µM), 99.5% (active). For the same compound, the growth inhibition in test [3] (setting [7]) was 10%; in test [3] (setting [8]), 99% (active); in test [3] (at 50.0 µM) it was 34.5%; in test [4] (setting [7]), 21%; in test [4] (setting [8]) it was 99% (active); in test [4] (at 50.0 µM), 98.2% (active). The growth inhibition in test [5] (setting [7]) was 6%; in test [5] (setting [8]) it was 99% (active); in test [5] (at 50.0 µM) it was 99% (active); in test [6] (setting [7]), 23%; in test [6] (setting [8]), 99% (active); in test [6] (at 50.0 µM), 98.8% (active).
In the case of `CC1CCCC[N-]1.CC1CCCC[N-]1.N#C[S-].N#C[S-].[Cd]` (configuration not stated), the growth inhibition in test [1] (setting [7]) was 20%; in test [1] (setting [8]) it was 87% (active); in test [1] (at 50.0 µM), 93.2% (active); in test [2] (setting [7]) it was 9%; in test [2] (setting [8]), 52%; in test [2] (at 50.0 µM), 66.7%. Further, the growth inhibition in test [3] (setting [7]) was 12%; in test [3] (setting [8]), 36%; in test [3] (at 50.0 µM) it was 70.7% (active); in test [4] (setting [7]), 7%; in test [4] (setting [8]), 69%; in test [4] (at 50.0 µM) it was 58%. Further, the growth inhibition in test [5] (setting [7]) was 10%; in test [5] (setting [8]), 26%; in test [5] (at 50.0 µM), 67.7%; in test [6] (setting [7]), 16%; in test [6] (setting [8]), 39%; in test [6] (at 50.0 µM) it was 73% (active).
Turning to `CCCCCCCCCC(=O)[O][Hg][c]1ccccc1`, the growth inhibition in test [1] (setting [7]) was 99% (active); in test [1] (setting [8]) it was 99% (active); in test [1] (at 50.0 µM) it was 71.5% (active); in test [2] (setting [7]), 100% (active); in test [2] (setting [8]), 99% (active); in test [2] (at 50.0 µM), 99.7% (active). Further, the growth inhibition in test [3] (setting [7]) is 99% (active); in test [3] (setting [8]) it was 100% (active); in test [3] (at 50.0 µM), 99.5% (active); in test [4] (setting [7]), 99% (active); in test [4] (setting [8]), 99% (active); in test [4] (at 50.0 µM) it was 99.4% (active). Besides, the growth inhibition was 99% (active) in test [5] (setting [7]); 98% (active) in test [5] (setting [8]); 99.3% (active) in test [5] (at 50.0 µM); 99% (active) in test [6] (setting [7]); 99% (active) in test [6] (setting [8]); 99.1% (active) in test [6] (at 50.0 µM).
Take `COc1ccc2nc3ccccc3c(NCCCCN(C)CCCl)c2c1`: the growth inhibition in test [1] (setting [7]) was 58%; in test [1] (setting [8]), 86% (active); in test [1] (at 50.0 µM), 77.2% (active); in test [2] (setting [7]), 23%; in test [2] (setting [8]) it was 87% (active); in test [2] (at 50.0 µM), 70.8% (active). Besides, the growth inhibition in test [3] (setting [7]) is 42%; in test [3] (setting [8]) it was 99% (active); in test [3] (at 50.0 µM) it was 83.9% (active); in test [4] (setting [7]) it was 34%; in test [4] (setting [8]) it was 98% (active); in test [4] (at 50.0 µM), 70%. In addition, the growth inhibition in test [5] (setting [7]) was 46%; in test [5] (setting [8]) it was 99% (active); in test [5] (at 50.0 µM), 62.6%; in test [6] (setting [7]), 61%; in test [6] (setting [8]), 91% (active); in test [6] (at 50.0 µM) it was 75.6% (active).
Consider `CCCCCCCCCCCCCCCCCC[N+](C)(C)C` (tested in a mixture with another compound), for which the growth inhibition in test [1] (setting [7]) is 99% (active); in test [1] (setting [8]) it was 99% (active); in test [1] (at 50.0 µM), 2.1%; in test [2] (setting [7]), 98% (active); in test [2] (setting [8]), 99% (active); in test [2] (at 50.0 µM), 13.1%. Besides, the growth inhibition was 99% (active) in test [3] (setting [7]); 99% (active) in test [3] (setting [8]); 73.5% (active) in test [3] (at 50.0 µM); 78% (active) in test [4] (setting [7]); 98% (active) in test [4] (setting [8]); 13.2% in test [4] (at 50.0 µM). In addition, the growth inhibition in test [5] (setting [7]) was 99% (active); in test [5] (setting [8]), 97% (active); in test [5] (at 50.0 µM), -1.15%; in test [6] (setting [7]), 99% (active); in test [6] (setting [8]), 99% (active); in test [6] (at 50.0 µM), -2.5%.
With `CC12CCC(=O)C=C1CCC1C2CCC2(C)C(O[Si](C)(C)OC3CCC4C5CCC6=CC(=O)CCC6(C)C5CCC34C)CCC12` (configuration not stated), the growth inhibition is 3% in test [1] (setting [7]); 44% in test [1] (setting [8]); 98.8% (active) in test [1] (at 50.0 µM); -12% in test [2] (setting [7]); 16% in test [2] (setting [8]); 98.7% (active) in test [2] (at 50.0 µM). Besides, the growth inhibition was 0% in test [3] (setting [7]); 37% in test [3] (setting [8]); 95.8% (active) in test [3] (at 50.0 µM); 1% in test [4] (setting [7]); 33% in test [4] (setting [8]); 58.4% in test [4] (at 50.0 µM). In addition, the growth inhibition is -1% in test [5] (setting [7]); 0% in test [5] (setting [8]); 97.1% (active) in test [5] (at 50.0 µM); 6% in test [6] (setting [7]); 53% in test [6] (setting [8]); 96.8% (active) in test [6] (at 50.0 µM).
Take `CCN1C(C)N1P(=S)(OC1CC(C)(C)N(O)C(C)(C)C1)OC1CC(C)(C)N(O)C(C)(C)C1` (configuration not stated): the growth inhibition in test [1] (setting [7]) was -2%; in test [1] (setting [8]) it was 3%; in test [1] (at 50.0 µM), 45.9%; in test [2] (setting [7]), -6%; in test [2] (setting [8]), 6%; in test [2] (at 50.0 µM), 91.3% (active). For the same compound, the growth inhibition was -3% in test [3] (setting [7]); 1% in test [3] (setting [8]); 32.2% in test [3] (at 50.0 µM); -3% in test [4] (setting [7]); 4% in test [4] (setting [8]); 90.3% (active) in test [4] (at 50.0 µM). Besides, the growth inhibition in test [5] (setting [7]) is -5%; in test [5] (setting [8]), 5%; in test [5] (at 50.0 µM), 98.1% (active); in test [6] (setting [7]) it was -5%; in test [6] (setting [8]), 12%; in test [6] (at 50.0 µM) it was 14.6%.
For the compound `[N-]=[N+]=NS(=O)(=O)c1ccccc1S(=O)(=O)N=[N+]=[N-]`, the growth inhibition in test [1] (setting [7]) is 13%; in test [1] (setting [8]), 99% (active); in test [1] (at 50.0 µM), 99.2% (active); in test [2] (setting [7]), 8%; in test [2] (setting [8]), 100% (active); in test [2] (at 50.0 µM), 92.6% (active). In addition, the growth inhibition is 9% in test [3] (setting [7]); 99% (active) in test [3] (setting [8]); 99.8% (active) in test [3] (at 50.0 µM); 67% in test [4] (setting [7]); 99% (active) in test [4] (setting [8]); 74.8% (active) in test [4] (at 50.0 µM). Besides, the growth inhibition was -2% in test [5] (setting [7]); 97% (active) in test [5] (setting [8]); 49.1% in test [5] (at 50.0 µM); 18% in test [6] (setting [7]); 99% (active) in test [6] (setting [8]); 99.6% (active) in test [6] (at 50.0 µM).
`N#CSCC(=O)O` (tested in a mixture with another compound): the growth inhibition was 2% in test [1] (setting [7]); -6% in test [1] (setting [8]); 0.5% in test [1] (at 50.0 µM); 2% in test [2] (setting [7]); 4% in test [2] (setting [8]); 7.4% in test [2] (at 50.0 µM). Besides, the growth inhibition in test [3] (setting [7]) was 3%; in test [3] (setting [8]), 5%; in test [3] (at 50.0 µM), 5.85%; in test [4] (setting [7]), -4%; in test [4] (setting [8]) it was 3%; in test [4] (at 50.0 µM) it was 25.1%. For the same compound, the growth inhibition was -3% in test [5] (setting [7]); -3% in test [5] (setting [8]); 6.3% in test [5] (at 50.0 µM); 0% in test [6] (setting [7]); -6% in test [6] (setting [8]); -7.75% in test [6] (at 50.0 µM).
